This is a sample that favours compounds with a hit; in the whole collection about 6.7% have one here.
Pf Dd2 growth: P. falciparum Dd2 growth inhibition; SYBR Green, 72 h; stronger effect = lower value; actives 2.3% (n = 94,000); activity change, % at 10 µM; AID 1159554; in the data active means activity change below about -80%; inconclusive means no clear call, values can overlap the other calls
C diff growth: blocks growth of Clostridium difficile. actives 0.25% (n = 86,000). growth activity, negative = inhibition, % at 16 µg/mL (by protocol). Clostridium difficile clinical isolate growth, OD600, 24 h; stronger effect = lower value;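 active means mean growth activity at or below -80% and every replicate also at or below -80%; inconclusive means mean at or below -80% but some replicate above -80%; inactive means mean growth activity above -80%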;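 further: 0% = DMSO wells and -100% = levofloxacin 16 µg/mL wells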
T cruzi growth-1: blocks T. cruzi growth in NIH3T3 culture. inhibition, % at 8.34 µM. actives 5.9% (n = 77,000). T. cruzi beta-gal in NIH3T3, GalScreen luminescence, 90 h;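 active means mean inhibition above about 93%, with at least 55% of replicates each passing it, limit read from the data, passing the limit was not always enough; inconclusive means only one of those two conditions holds; inactive means neither condition holds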
T cruzi growth-2: Trypanosoma cruzi proliferation inhibition; inhibition, % at 8.35 µM; T. cruzi beta-gal in NIH3T3, GalScreen luminescence, 90 h; shares compounds with T cruzi growth-1; actives 72% (n = 5,600);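 active means mean replicate inhibition above about 95% and at least 55% of replicates individually reaching it, limit read from the data; inconclusive means only one of the two criteria is met; inactive means neither criterion is met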
T cruzi growth-3: inhibitors of T. cruzi proliferation | actives 21% (n = 5,600) | T. cruzi beta-gal in NIH3T3, GalScreen luminescence, 90 h | inhibition, % at 2.09 µM | shares compounds with T cruzi growth-1;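 active means mean inhibition above about 95%, with at least 55% of replicates also reaching it, limit read from the data; inconclusive means meets just one of the two conditions; inactive means meets neither condition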;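 further: plate controls were neutral control median for no effect and positive control median for full effect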
NIH3T3 tox: NIH/3T3 (mouse) viability loss | shares compounds with T cruzi growth-1 | NIH/3T3 viability, CellTiter-Glo ATP luminescence, 90 h | cytotoxicity (signal decrease), % at 8.35 µM | actives 14% (n = 5,600);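 active means mean signal decrease across replicates above about 35% based on untreated-well scatter, with enough replicates individually passing, limit read from the data; inconclusive means no rule stated though some were filed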;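 further: 0% = median of neutral control wells and 100% = median of positive control wells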
3T3 cytotox 2: cytotoxicity in mouse NIH/3T3 fibroblasts. shares compounds with T cruzi growth-1. NIH/3T3 viability, CellTiter-Glo ATP luminescence, 90 h. inhibition, % at 24.9 µM. actives 56% (n = 5,600). AID 651744;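 active means mean loss of cell viability signal at or above a set limit, and enough replicates individually reaching it; inconclusive means meets only the mean limit or only the replicate share; inactive means meets neither condition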;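 further: 0% = median of neutral control wells and 100% = median of positive control wells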
* marks the source's active call; other numbers are inactive results; ? = inconclusive; nt = not tested or not shown.

SMILES	Pf Dd2 growth	C diff growth	T cruzi growth-1	T cruzi growth-2	T cruzi growth-3	NIH3T3 tox	3T3 cytotox 2
COc1ccc2c3c(n(C)c2c1)[C@H](CO)N(CC1CC1)CC31CCN(C(=O)CN(C)C)CC1	-42	5	nt	nt	nt	nt	nt
OC[C@@H]1Nc2ccc(C#Cc3ccccc3)cc2[C@H]2[C@@H]1CCN2Cc1nccs1	-40	47	?	99*	107*	31	99*
O=C(C1CCC1)N1CCCCN2[C@H](CO)[C@@H](c3ccc(-c4ccncc4)cc3)[C@H]2C1	26	4	98*	100*	16	-7	5
C[C@H](CO)N1C[C@H](C)[C@H](CN(C)C)Oc2cc(C#CCN(C)C)ccc2S1(=O)=O	7	-1	-13	nt	nt	nt	nt
COc1ccc(NC(=O)Nc2ccc3c(c2)C(=O)N([C@@H](C)CO)C[C@H](C)[C@@H](CN(C)C(=O)Nc2ccc(C(F)(F)F)cc2)OCCCC[C@H](C)O3)cc1	-82*	-7	?	107*	110*	16	13
C[C@@H]1CN([C@H](C)CO)C(=O)c2cc(NC(=O)c3ccncc3)ccc2O[C@@H]1CN(C)Cc1ccc(Cl)c(Cl)c1	-7	12	20	nt	nt	nt	nt
C[C@H](CO)N1C[C@H](C)[C@H](CN(C)Cc2ccccn2)Oc2cc(Br)ccc2S1(=O)=O	-1	-1	-9	nt	nt	nt	nt
N#C[C@H]1[C@H](c2ccc(C#Cc3ccc(F)cc3)cc2)[C@H](CO)N1C(=O)C1CC1	-29	-16	114*	102*	76	-13	80*
COc1ccccc1CNC(=O)C[C@H]1C[C@@H]2c3cc(NC(=O)C4CCOCC4)ccc3O[C@@H]2[C@H](CO)O1	12	2	-4	nt	nt	nt	nt
COCC(=O)Nc1ccc2c(c1)C(=O)N(C)C[C@@H](OC)[C@@H](C)CN(Cc1ccccc1F)[C@H](C)CO2	-29	nt	57	nt	nt	nt	nt
C[C@@H]1CN([C@H](C)CO)C(=O)c2cc(NC(=O)NC3CCCCC3)ccc2O[C@@H]1CN(C)Cc1ccc(-c2ccccc2)cc1	14	-1	48	nt	nt	nt	nt
C[C@@H]1CCCCO[C@@H](CN(C)S(=O)(=O)c2ccc(Cl)cc2)[C@@H](C)CN([C@H](C)CO)C(=O)c2cc(NS(=O)(=O)c3cccs3)ccc2O1	nt	-4	69	nt	nt	nt	nt
C[C@@H]1CN([C@H](C)CO)S(=O)(=O)c2ccc(-c3cccc(C#N)c3)cc2O[C@H]1CN(C)C(=O)c1ccc(F)cc1	-48	-4	78	nt	nt	nt	nt
COc1cccc(-c2ccc3c(c2)O[C@H](CN(C)C(=O)C2CCCCC2)[C@@H](C)CN([C@@H](C)CO)S3(=O)=O)c1	-37	1	97*	111*	80	-5	76*
CNC[C@@H]1OCCCC[C@H](C)Oc2ccc(NS(=O)(=O)c3c(C)noc3C)cc2C(=O)N([C@@H](C)CO)C[C@@H]1C	43	5	-24	nt	nt	nt	nt
C[C@H](CO)N1C[C@H](C)[C@H](CN(C)C(=O)Nc2ccc(C(F)(F)F)cc2)Oc2c(NC(=O)Nc3ccc4c(c3)OCO4)cccc2C1=O	-21	5	91	nt	nt	nt	nt
C[C@@H]1CN([C@@H](C)CO)C(=O)c2cccc(NC(=O)c3nc4ccccc4s3)c2O[C@H]1CN(C)Cc1ccc(-c2ccccc2)cc1	-75	5	52	nt	nt	nt	nt
O=C(CN1CCOCC1)N1CCCCN2[C@H](CO)[C@@H](c3ccc(C#Cc4ccccc4F)cc3)[C@@H]2C1	-43	2	-3	nt	nt	nt	nt
C[C@H]1CCCCO[C@H](CN(C)S(=O)(=O)c2ccc(F)cc2)[C@@H](C)CN([C@@H](C)CO)C(=O)c2cc(NS(=O)(=O)c3ccc(F)cc3)ccc2O1	-64	-5	99*	110*	68	3	-3
CCCNC(=O)C[C@@H]1CC[C@@H]2[C@H](COC[C@@H](O)CN2Cc2ccccc2F)O1	-30	2	111*	31	-14	-16	0
COc1ccc(-c2ccc([C@@H]3[C@@H](C#N)N(C(=O)NC(C)C)[C@H]3CO)cc2)cc1	-28	-12	34	nt	nt	nt	nt
Cc1ccc(S(=O)(=O)N(C)C[C@H]2OCCCC[C@H](C)Oc3ccc(NC(=O)Nc4cccc5ccccc45)cc3C(=O)N([C@@H](C)CO)C[C@@H]2C)cc1	-71	-2	nt	nt	nt	nt	nt
C[C@H](CO)N1C[C@H](C)[C@@H](CN(C)Cc2ccccc2)Oc2ncc(C#CCc3ccccc3)cc2C1=O	-73	10	nt	nt	nt	nt	nt
CC(=O)N1CCCCN2[C@@H](CO)[C@@H](c3ccc(-c4ccncc4)cc3)[C@@H]2C1	19	-7	54	nt	nt	nt	nt
COc1ccc(NC(=O)N(C)C[C@@H]2OCCCC[C@@H](C)Oc3ccc(NS(=O)(=O)c4ccc(F)cc4)cc3C(=O)N([C@@H](C)CO)C[C@H]2C)cc1	7	3	49	nt	nt	nt	nt
SMILES	Pf Dd2 growth	C diff growth	T cruzi growth-1	T cruzi growth-2	T cruzi growth-3	NIH3T3 tox	3T3 cytotox 2
C[C@@H]1CCCCO[C@@H](CN(C)S(=O)(=O)c2cccs2)[C@@H](C)CN([C@@H](C)CO)C(=O)c2cc(NC(=O)Nc3ccc(F)cc3)ccc2O1	-35	7	27	nt	nt	nt	nt
C[C@H](CO)N1C[C@H](C)[C@@H](CN(C)Cc2ccc(C(F)(F)F)cc2)OCCCC[C@H](C)Oc2ccc(NC(=O)CCC(F)(F)F)cc2C1=O	5	3	84	nt	nt	nt	nt
O=C(C1CCCC1)N1CCCCN2[C@H](CO)[C@H](c3ccc(-c4ccncc4)cc3)[C@H]2C1	5	-7	87	nt	nt	nt	nt
CN(C)C(=O)C[C@@H]1C[C@H]2c3cc(NC(=O)Nc4ccc(C(F)(F)F)cc4)ccc3O[C@H]2[C@@H](CO)O1	9	1	-34	nt	nt	nt	nt
COc1ccc(NC(=O)Nc2ccc3c(c2)C(=O)N([C@@H](C)CO)C[C@@H](C)[C@H](CN(C)Cc2ccc(Cl)c(Cl)c2)OCCCC[C@H](C)O3)cc1	40	12	97*	99*	103*	18	21
CCCN(C)C[C@@H]1Oc2cc(C#Cc3ccccc3F)ccc2S(=O)(=O)N([C@@H](C)CO)C[C@@H]1C	-76	11	?	112*	89	23	106*
C[C@@H]1CN([C@H](C)CO)C(=O)c2cccc(NC(=O)c3ccc(-c4nccs4)cc3)c2O[C@H]1CN(C)C(=O)NC1CCCCC1	-13	nt	19	nt	nt	nt	nt
C[C@H](CO)N1C[C@H](C)[C@@H](CN(C)S(=O)(=O)c2cn(C)cn2)Oc2ccc(NC(=O)NC3CCCCC3)cc2CC1=O	17	6	12	nt	nt	nt	nt
Cc1ccc(S(=O)(=O)N(C)C[C@@H]2Oc3cc(-c4cccc(F)c4)ccc3S(=O)(=O)N([C@H](C)CO)C[C@@H]2C)cc1	-53	17	127*	105*	?	?	43*

Source: PubChem
